Source: PubChem BioAssay (NCI)
About 83,000 compounds went through this panel and 20% of them were active in at least one assay; those are over-represented in the sample as a whole.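 Testing used 96-well plates and a 48-hour single-concentration exposure. Example: -40 means 40% of the starting cells died.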 A number with no mark means an inactive call. Activity calls are given as the source filed them.

Each compound was assayed on PC-3 prostate (assay: NCI-60 one-dose screen, 48 h (100 = growth as untreated, 0 = no growth, -100 = all killed)). Conditions: 10 µM unless noted.
Experimental: Growth inhibition of the PC-3 human tumor cell line is measured as a screen for anti-cancer activity. Cells are grown in 96 well plates and exposed to the test compound for 48 hours. Compounds are tested at a single concentration, which is 10^-5 M for most compounds. The reported endpoint is percent growth (GI% or GIPRCNT), where numbers from 0 - 100% represent growth inhibition, and numbers from -100% - 0 represent cell death. For example, a value of 40 represents 60% growth inhibition. A value of 0 means no net growth occurred over the course of the experiment. A value of -40 indicates 40% of cells at the beginning of the experiment died by the end of the experiment. A value of -100 means all cells are dead at the end of the experiment.
NCI-60 Human Tumor Cell Lines Screen was performed using the standard one-dose NCI protocol, which is described in more detail at https://dtp.cancer.gov/discovery_development/nci-60/default.htm.
Compounds with GIPRCNT values below 10 were considered active. Activity score was based on GIPRCNT using the following formula: […]
Score is 0 for GIPRCNT values of 100 or above, 50 for GIPRCNT values of 0, and 100 for GIPRCNT values of -100.
With COc1ccc(/C=C2\SC(=Nc3ccccc3)NC2=O)cc1 the growth was -73.5% (active).
In the case of COc1ccc(-c2nc(-c3ccccc3)c(-c3ccccc3)[nH]2)cc1OC1CCCCC1, the growth is reported as 64.8%.
Compound O=C1/C(=C\c2ccc[nH]2)c2ccccc2N1c1ccccc1 has a growth of 90.9%.
In the case of CCC1=C[C@@H]2CN(C1)Cc1c([nH]c3ccccc13)[C@@](C(=O)OC)(c1cc3c(cc1OC)N(C)[C@H]1[C@@](O)(C(=O)OC)[C@H](OC(C)=O)[C@]4(CC)[C@@H]5C[C@@H]5CN5CC[C@]31[C@@H]54)C2, the growth is reported as 22.5%.
Compound O=c1c2cccc(F)c2sc2c(N3CCNCC3)nc3ccccc3c12 has a growth of 39.8%.
COc1cc(/C=C2\CN(S(=O)(=O)c3ccccc3)C/C(=C\c3cc(CN4CCCC4)c(O)c(OC)c3)C2=O)cc(CN2CCCC2)c1O was tested, and the growth was 8.85% (active).
CCCCN1CCN(c2ccc3nc(-c4ccc5nc(-c6ccc(OC)c(OC)c6)[nH]c5c4)[nH]c3c2)CC1 gave a growth of 14.3%.
CCCCOCc1cc(CN2CCN(C)CC2)c(O)c2ncccc12 gave a growth of 34.3%.
CCOC(=O)C1(Cc2ccccc2)CCN(Cc2cccc(OC)c2O)CC1 was tested, and the growth was 25%.
COc1cc(/C=C/C(=O)c2ccc(Cl)cc2)cc(CN2CCCCC2)c1O gave a growth of 90.6%.
For CC/C(=C(\CC)c1ccc(OCC[N+](C)(C)C)cc1)c1ccc(OC)cc1, the growth was 41.6%.
Work on COC(=O)/C(CCC=C(C)C)=C1\[C@@H](OC(C)=O)C[C@@]2(C)[C@H]1C[C@@H](O)[C@H]1[C@@]3(C)CC[C@H](NCCCNCCCCNCCCN)[C@@H](C)[C@@H]3CC[C@@]12C yielded a growth of 77.3%.
With O=C(CCc1nnc2sc(-c3ccc(Cl)cc3Cl)nn12)c1nc2ncccc2[nH]1 the growth was -38.6% (active).
Work on CNCCNc1nc2ccccc2c2c(=O)c3cc(F)ccc3sc12 yielded a growth of 34%.
COC(=O)C1=C(C)NC(C)=C(C(=O)OC)C(N2C(=O)CCC2=O)C1 (stereo not given) was tested, and the growth was 84.6%.
For CCCCCCn1c(=N)n(CC(O)COc2cccc(C)c2)c2ccccc21 (stereo not given), the growth was -11% (active).
Compound CCN(CCO)CCNc1ccc(C)c2sc3cc(Cl)ccc3c(=O)c12 has a growth of 21.8%.
With O=C(CN1C=NC2C(N3CCOCC3)=NC=NC21)c1ccc(Br)cc1 (stereo not given) the growth was 95.5%.
For COc1cccc(/C(C#N)=C/c2nc3c(N4CCOCC4)nc(Cl)nc3n2C)c1, the growth was -27.4% (active).
For Fc1cccc(COc2ccc(Nc3ncnc4onc(-c5ccccc5)c34)cc2)c1, the growth was 18.4%.
Compound CCN1C(=O)N(CC)C2Nn3c(s/c(=C\c4ccccc4F)c3=O)=NC21 (stereo not given) has a growth of 39.6%.
Work on S=C1CCCC(=S)N1 yielded a growth of 103%.
Compound CCCN1C(=O)N(CCC)C2C1NN=c1s/c(=C3\C(=O)N(C(C)C)c4ccccc43)c(=O)n12 (stereo not given) has a growth of 35.8%.
With O=Cc1c(OCc2cnnn2CC(=O)Nc2ccc(Br)cc2)ccc2ccccc12 the growth was 90.2%.
Compound COC(=O)c1ccc(NC(=O)CSc2nc3ccccc3c(=O)n2-c2ccccc2)cc1 has a growth of 103%.
Work on CCOC(=O)c1sc(-c2ccc(OS(=O)(=O)c3cccs3)c(C=O)c2)nc1C yielded a growth of 11.1%.
Nc1ncnc(N)c1NC(=O)c1ccc(OCc2ccccc2)cc1 was tested, and the growth was 106%.
With CC[C@]1(O)C[C@@H]2CN(CCc3c([nH]c4ccccc34)[C@@](C(=O)OC)(c3cc4c(cc3OC)N(C)[C@H]3[C@@](O)(C(=O)OC)[C@H](OC(=O)CCCBr)[C@]5(CC)C=CCN6CC[C@]43[C@@H]65)C2)C1 the growth was 20.1%.
In the case of O=C(Nc1ccc(Cl)cc1)N1CCN(c2ccc3nncn3n2)CC1, the growth is reported as 16.4%.
Compound COc1cc(/C=C/C(=O)c2ccc(Nc3nc(NCCO)nc(N4CCOCC4)n3)cc2)cc(OC)c1OC has a growth of 31%.
COc1ccc(-c2nsc3c2NC(=O)CC3c2cccc(OC)c2)cc1 (stereo not given) showed a growth of 23.8%.
In the case of COc1ccc(C2=Nn3c(NN)nnc3SC2)cc1, the growth is reported as 87.6%.
Compound COc1c2ccoc2c(/C=C/C=O)c2oc(-c3ccccc3)cc(=O)c12 has a growth of 37.9%.
Compound COc1ccc(-n2c(C(O)c3ccccc3)nn(CN3CCOCC3)c2=S)cc1 (stereo not given) has a growth of 101%.
Compound O=C(COc1cc(O)c2c(=O)cc(-c3ccccc3)oc2c1)Nc1ccccc1C(F)(F)F has a growth of 64.6%.
COc1ccccc1N1CCN(C(CNS(=O)(=O)c2ccc(Cl)cc2)c2cccnc2)CC1 (stereo not given) was tested, and the growth was 48.9%.
O=C(Nc1ccc(N2CCNCC2)cc1)c1[nH]ncc1Nc1cc(Oc2ccccc2)ncn1 was tested, and the growth was -60.3% (active).
Compound COc1cccc(C(=O)Cn2cc(/C=C(\C#N)S(=O)(=O)c3ccccc3)c3ccccc32)c1 has a growth of 109%.
O=C(Nc1ccc(Cl)cc1F)c1cc(F)ccc1O was tested, and the growth was 3.1% (active).
For COC(=O)C1(C)COP(=O)(Nc2ccc(OC)cc2)OC1 (stereo not given), the growth was 99.8%.
